# Laboratory results: publication PMC4336329 (PLoS ONE, 2015)
# The campaign covered roughly 310,000 compounds. About 14,000 (4.5%) showed an effect of 50% or more. Effects have a minus sign here. The sample as a whole holds a higher share of strong results than the screen did.
# Molecular target: human ether-à-go-go-related gene (hERG) potassium channel (human, UniProt Q12809)
# Assay: primary screen, population patch clamp on CHO cells stably expressing hERG; higher = less effect of the substance
# 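Further: peak tail current of the secondary pulse compared with the same well before compound.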
# Chain of human ether-à-go-go-related gene (hERG) potassium channel (Q12809 whole entry, looked up): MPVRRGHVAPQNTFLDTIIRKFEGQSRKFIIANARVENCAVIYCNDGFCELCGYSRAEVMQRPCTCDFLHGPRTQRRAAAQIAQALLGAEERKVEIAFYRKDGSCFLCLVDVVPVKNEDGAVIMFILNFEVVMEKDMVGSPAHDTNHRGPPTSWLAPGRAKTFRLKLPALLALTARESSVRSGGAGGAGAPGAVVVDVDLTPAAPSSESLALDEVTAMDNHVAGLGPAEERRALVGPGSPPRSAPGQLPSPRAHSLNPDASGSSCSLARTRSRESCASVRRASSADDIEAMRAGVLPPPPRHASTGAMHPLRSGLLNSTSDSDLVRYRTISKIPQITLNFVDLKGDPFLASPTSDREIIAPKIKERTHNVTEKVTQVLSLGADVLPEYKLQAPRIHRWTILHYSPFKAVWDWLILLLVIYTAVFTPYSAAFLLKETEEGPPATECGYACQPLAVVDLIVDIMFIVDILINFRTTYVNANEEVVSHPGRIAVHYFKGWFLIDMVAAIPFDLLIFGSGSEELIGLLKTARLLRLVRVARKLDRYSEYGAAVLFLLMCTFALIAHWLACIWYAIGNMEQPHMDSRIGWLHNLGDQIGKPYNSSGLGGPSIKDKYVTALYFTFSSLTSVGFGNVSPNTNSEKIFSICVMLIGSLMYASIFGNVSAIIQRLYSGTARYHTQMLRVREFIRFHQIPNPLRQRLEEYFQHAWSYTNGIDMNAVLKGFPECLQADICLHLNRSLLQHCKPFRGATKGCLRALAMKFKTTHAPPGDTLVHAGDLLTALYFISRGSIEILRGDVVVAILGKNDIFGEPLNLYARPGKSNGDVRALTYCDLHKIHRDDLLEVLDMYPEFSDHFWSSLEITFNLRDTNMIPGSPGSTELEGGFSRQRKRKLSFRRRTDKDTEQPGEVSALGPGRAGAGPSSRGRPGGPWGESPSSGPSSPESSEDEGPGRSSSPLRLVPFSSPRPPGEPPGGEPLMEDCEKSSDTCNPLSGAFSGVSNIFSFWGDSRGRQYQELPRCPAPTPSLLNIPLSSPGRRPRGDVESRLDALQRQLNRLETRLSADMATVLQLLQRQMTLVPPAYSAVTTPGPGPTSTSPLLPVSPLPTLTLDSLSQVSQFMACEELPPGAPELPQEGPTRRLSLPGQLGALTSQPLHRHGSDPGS
row,SMILES,"hERG current change (%, negative = inhibition) at 10uM"
1,COc1ccc(C)cc1NC(=O)COC(=O)C1CCN(C(=O)c2ccc(Cl)cc2)CC1,-79.1%
2,COc1cc(/C=C(/C(=O)c2cccs2)c2nc3ccccc3[nH]2)cc(OC)c1O,-56.1%
3,O=C(COC(=O)c1ccccc1O)Nc1cc([N+](=O)[O-])ccc1Cl,-21.5%
4,C=CCn1c(-c2cccs2)nc2ccccc21,3.12%
5,CCN(C(=O)COC(=O)C1CCN(S(=O)(=O)c2ccc(C)c(C)c2)CC1)C1CCCCC1,-10.4%
6,CCN(C(=O)CSc1nc2ccccc2c(=O)n1C(C)COC)C1CCS(=O)(=O)C1 (stereo not drawn),-22.8%
7,COc1cccc(-c2cc(C(=O)NN3CCOCC3)c3ccccc3n2)c1,-24.3%
8,O=C(c1ccc(Cl)c(Cl)c1)N1CCC(=O)N(C(CO)Cc2ccccc2)CC1 (stereo not drawn),5.42%
9,CC[n+]1c(/C=C/c2ccc(OC)c(OC)c2)ccc2ccccc21.[I-],23.5%
10,Cc1ccc(C)c(S(=O)(=O)N2CCN(CC(=O)NC(=O)NCc3ccccc3)CC2)c1,-9.97%
11,CNC(=O)c1[nH]cnc1C(=O)NCC(=O)OCc1ccccc1,13.9%
12,COCCn1c(=S)[nH]c2ccccc21,28.7%
13,Cc1ncc(CN2CCC(CO)(Cc3ccccc3)CC2)s1,-7%
14,O=C(NC1CCS(=O)(=O)C1)c1ccc(-c2ccc(Br)cc2)o1 (stereo not drawn),-20.9%
15,Cc1c(OCC(=O)N2C[C@H]3C[C@@H](C2)c2cccc(=O)n2C3)ccc2c3c(c(=O)oc12)CCCC3,-13.5%
16,O=C(Cn1cc2c(n1)CCCC2)Nc1ccccc1Br,1.06%
17,COc1ccc(CCNC(=O)COC(=O)/C=C/c2ccc(OC)c(OC)c2)cc1,-16%
18,COc1ccc(Oc2cccc(Cl)c2CNC(=O)c2ccccc2C(=O)O)cc1,4.98%
19,COc1ccc(N2CCN(S(=O)(=O)c3c(C)nc4sccn4c3=O)CC2)cc1,-9.86%
20,COc1ccc(OC)c(N(CC(=O)NCCSCc2ccco2)S(=O)(=O)c2ccc(OC)c(OC)c2)c1,-22.6%
21,CCCc1ccc(OCC(=O)NNC(=O)c2cccnc2)cc1,-10.9%

row,SMILES,"hERG current change (%, negative = inhibition) at 10uM"
1,C=CCN1CC(C(=O)N2CCC(Cc3ccc(Cl)cc3)(C(=O)OCC)CC2)CC1=O (stereo not drawn),-72.4%
2,Cc1nc2sccn2c(=O)c1S(=O)(=O)N1CCN(c2ccccc2)CC1,-11.2%
3,CCc1ccc(CN2CCCC(CNC(=O)c3cccc(OC)c3OC)C2)cc1 (stereo not drawn),-54.1%
4,COc1ccccc1-n1c(=O)[nH]c2c(C(N)=O)nc(CC(C)C)nc21,5.01%
5,COC(=O)c1cc2oc(C)cc2n1CC(=O)N1CCCc2ccccc21,-11.9%
6,CC1CCCN(S(=O)(=O)c2ccc3c(c2)c(=O)nc2ccc(Cl)cn23)C1 (stereo not drawn),-10.5%
7,O=C1C=C(c2ccc3c(c2)OCO3)C[C@@H](c2ccc3c(c2)OCO3)C1,10.9%
8,O=C(NCc1ccc(N2CCCC2=O)cc1)c1cccc(Cl)c1,1.27%
9,CC(=O)N1c2ccc(S(=O)(=O)N3CCCC(C(=O)N4CCCCC4)C3)cc2CC1C (stereo not drawn),19.2%
10,CN(CC(=O)Nc1ccc(Cl)c(Cl)c1)C(=O)CC1OC(=O)c2ccccc21 (stereo not drawn),-70.3%
11,CCOC(=O)c1c(CN2CCN(c3ccccc3)CC2)oc2ccc(O)cc12,-4.3%
12,O=C(COc1ccc(-c2nnco2)cc1)NCc1ccccc1Cl,-6.27%
13,Cc1nn2c(-c3cccc(NC(=O)c4ccco4)c3)nnc2c2ccccc12,-5.38%
14,O=C(Nc1ccc(Cc2ccncc2)cc1)c1cc(F)c(F)cc1Cl,-71.2%
15,CCN(CC)C(=O)C1CCCN(c2ccc([N+](=O)[O-])cc2)C1 (stereo not drawn),-52.2%
16,O=C(c1cc(-c2ccc(Cl)cc2)n(-c2ccc(Cl)cc2)n1)N1CCOCC1,-80.8%
17,COc1cccc2c(=O)cc(C)n(CC(=O)Nc3cccc(C)c3)c12,-59.4%
18,CN(c1ccccc1)S(=O)(=O)c1cccc(NC(=O)CSc2nnc(C3CC3)n2C)c1,-30.9%
19,Cc1ccccc1OCCOCCN1CCCCCC1.O=C(O)C(=O)O,-29.3%
20,CC1(C)CC(=O)C2=C(C1)N(CC1CCCO1)C(=O)C2(NC(=O)c1cccnc1)C(F)(F)F (stereo not drawn),9.64%
21,COc1cccc(-n2c(Cc3cc(=O)[nH]c(=O)[nH]3)nnc2SCC(=O)N2CCCCCC2)c1,0.34%

row,SMILES,"hERG current change (%, negative = inhibition) at 10uM"
1,CC(=O)NCCc1ccc(S(=O)(=O)NCc2ccc3c(c2)OCO3)cc1,2.45%
2,O=C(Nc1ccccc1C(F)(F)F)c1ccc(CN2CCC(Cc3ccccc3)CC2)cc1,-42.4%
3,CCC1=C(c2ccc(C)cc2)S(=O)(=O)N=C1N1CCC(C(=O)NCCCN2CCCCC2)CC1,20.5%
4,Fc1ccc(CN2CCN(C(c3ccccc3)c3ccccc3)CC2)cc1.O=C(O)C(=O)O,15%
5,COc1ccccc1CNC(=O)CN1CCC(n2cnc3cc(F)ccc32)CC1,-66%
6,Cc1ccc(C(O)(c2ccc(C)c(C)c2)C2CN3CCC2CC3)cc1C.Cl (stereo not drawn),-67.6%
7,COc1ccc(OC)c(CN2CCCC(C(=O)c3ccccc3SC)C2)c1 (stereo not drawn),-75.9%
8,Cc1nc2cc(Nc3nnc(-c4ccccc4)c4ccccc34)ccc2n1C,-67.2%
9,CSc1cccc(NC(=O)CN(C)S(=O)(=O)c2ccc(C)cc2)c1,-32.8%
10,S=C(NCCN1CCCCC1)Nc1ccccc1,0.941%
11,Cc1cccc(OCC(=O)N2CCN(c3nnc(-c4ccccc4)c4ccccc34)CC2)c1,-69.7%
12,CSCC[C@H](NC(=O)OC(C)(C)C)c1nnc(SCc2cccc(F)c2)o1,-30.3%
13,Fc1ccc2c(c1)C(c1ccc(N3CCOCC3)cc1)=NNC(c1cccs1)=N2,-1.96%
14,Cc1nn(C)c(C)c1C(C)NC(=O)c1ccc(OC2CCN(Cc3ccccn3)CC2)cc1 (stereo not drawn),18%
15,CCCOC(=O)c1ccc(NC(=O)C(=O)NCC2CCCO2)cc1 (stereo not drawn),4.7%
16,O=C(O)c1ccc(CSCc2ccccc2F)o1,-1.86%
17,COc1ccc(C(=O)N[C@H]2CCCCNC2=O)cc1OC1CCN(C(C)C)CC1,15.3%
18,CN=C(Nc1ccccc1OC)SC1CC(=O)N(c2ccc(C(=O)OC)cc2)C1=O (stereo not drawn),-12.5%
19,CCN(CC)c1ccc(C(=S)NCc2ccccc2)cc1,13%
20,COc1ccc(CNC(=O)COc2ccc(S(=O)(=O)N3CCCCC3)cc2)cc1,6.5%
21,CCOC(=O)c1sc(N(Cc2ccccc2)C(=O)COC(=O)c2ccccc2O)nc1C,-5.14%

row,SMILES,"hERG current change (%, negative = inhibition) at 10uM"
1,COc1cc2c(cc1OC)-c1c(OC)c(OC)cc3ccnc(c13)C2=O,-30.7%
2,CC(=O)Nc1ccc(OS(=O)(=O)c2cc(Cl)ccc2C)cc1,-6.02%
3,COc1cccc(C(=O)N2CCN(CCCc3ccccc3)CC2)c1OC.O=C(O)C(=O)O,-46.7%
4,O=C(CCN1CCOCC1)NCC(=O)Nc1ccc(Br)cc1C(=O)c1ccccc1,-49.5%
5,Cc1cc(C)n(-c2nc3c(c(=O)[nH]c(=O)n3C)n2C)n1,10.1%
6,CC1=C(C(=O)OCc2ccccc2)C(c2ccc(-c3ccccc3)cc2)NC(=O)N1CCCCCC(=O)O (stereo not drawn),-2.3%
7,O=C(NCCN1CCOCC1)c1cc(-c2ccc(Cl)s2)nc2ccccc12,-5.22%
8,CC(C)CN1CCC(=O)N([C@H](CSc2ccc(Br)cc2)Cc2ccccc2)CC1,-43.2%
9,COc1ccc2oc(C)c(C(=O)NN)c2c1,-1.4%
10,CCOc1cccc(=O)c2c(C)n(C)c(C)c12,-4.1%
11,Cc1ccc(-c2nc(NCc3ccco3)c3ccccc3n2)cc1,4.65%
12,CC(c1ccccc1)N1CCC(CNC(=S)Nc2cccc(Cl)c2)C1 (stereo not drawn),-29.2%
13,CC(=O)N1CCN(c2ccccc2NC(=O)COc2ccccc2C)CC1,-14%
14,OCCC1CN(Cc2cccn2-c2ccccn2)CCN1C1CCCC1 (stereo not drawn),-18.9%
15,O=C1N(Cc2cccnc2)C[C@@H]2C[C@@H](c3cccc(OCc4ccccc4)c3)N3CCC[C@@]123,-63.6%
16,CCOc1cccc(=O)c2c(C)n(CC3CCCO3)c(C)c12 (stereo not drawn),-2.39%
17,Cc1cc(O)c(C(C)C)cc1NC(=O)c1cccc(Cl)c1,-13.4%
18,C/C(N)=C(/C#N)C(=O)COC(=O)c1cccc2ccccc12,-8.17%
19,CCCCOc1ccc(C(=O)NCC(=O)N2CCN(C(=O)c3ccco3)CC2)cc1,-57.4%
20,CC(=O)N(CC1CCCO1)c1nnc(-c2cnccn2)s1 (stereo not drawn),12.8%
21,CCOc1ccc(N2CC(C(=O)N3CCN(c4ccccn4)CC3)CC2=O)cc1 (stereo not drawn),-59%
